Laboratory results taken from PubChem BioAssay AID651692 (Broad Institute, 2012).
Entries with a potency or affinity are not part of this list. Calls of active or inactive are those of the source.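 The calls were made as follows: active = fitted half-maximal concentration for loss of cell signal no higher than twice the top valid tested concentration; inconclusive = flat curve at 30 to 70% inhibition, or poor fit; inactive = flat within 30%, signal rise, or potency above limit.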

test: cytotoxicity toward MDA-MB-231 breast cancer cells – cell-based, CellTiter-Glo luminescence, cherry-pick, cytotoxicity control for RAD54 inhibitor project, dose response (AID 651692); details: MDA-MB-231 viability, 24 h; series mostly up to 26 µM; activity change, negative = growth inhibition: at the top concentration;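 also: 0% = median of sample compound wells and -100% = staurosporine control wells; more negative values mean stronger loss of viable cell signal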

**Q.** With `CCOc1ccc2[nH]c3c(NCCN(C)C)ncnc3c2c1` as the compound, how does the “activity change, negative = growth inhibition” value read?
**A.** -4.38% (inactive)

**Q.** For `CN(C)CCNC(=O)c1cccc(-c2cnc3c(NC=O)cc(-c4cccs4)cn23)c1`, which “activity change, negative = growth inhibition” value is on record?
**A.** 5.06% (inactive)

**Q.** Which “activity change, negative = growth inhibition” value does the source give for `CCN(CC)CCCNc1nc2ccccc2c2nc(-c3ccncc3)nn12` here?
**A.** 2.85% (inactive)

**Q.** Which “activity change, negative = growth inhibition” value does the source give for `CN1CCCN(c2cc(-c3ccc4ccccc4c3)nc3ccnn23)CC1` here?
**A.** -8.54% (inactive)

**Q.** With `COc1ccc(CCNC(=O)c2cc3c(=O)n4ccccc4nc3n(CCCN3CCOCC3)c2=N)cc1OC` as the compound, how does the “activity change, negative = growth inhibition” value read?
**A.** 7.19% (inactive)

**Q.** Which “activity change, negative = growth inhibition” value does the source give for `CCOC(=O)c1cnc2c(ccc3ccccc32)c1NCCN(C)C` here?
**A.** 4.95% (inactive)

**Q.** With `CCOC(=O)C1C(=O)NC(N2CCN(c3ccccc3)CC2)=NC1c1ccco1` (centres undefined) as the compound, how does the “activity change, negative = growth inhibition” value read?
**A.** -0.077% (inactive)

**Q.** With `COc1cc(NC(=O)c2cccnc2Sc2ccc(C)c(C)c2)cc(OC)c1OC` as the compound, how does the “activity change, negative = growth inhibition” value read?
**A.** 8.68% (inactive)

**Q.** With `O=C(Nc1ccc(C2=NCCN2)cc1)c1ccc(C(=O)Nc2ccc(C3=NCCN3)cc2)c(Cl)c1` as the compound, how does the “activity change, negative = growth inhibition” value read?
**A.** 12.8% (inactive)

**Q.** With `c1ccc2c(c1)[nH]c1c(N3CCN(C4CCCCC4)CC3)ncnc12` as the compound, how does the “activity change, negative = growth inhibition” value read?
**A.** 4.07% (inactive)

**Q.** Which “activity change, negative = growth inhibition” value does the source give for `Cc1cc(N2CCN(C)CC2)nc2ccc(NC(=S)NCCCN3CCN(C)CC3)cc12` here?
**A.** 2.27% (inactive)

**Q.** For `CCc1nc(Nc2ccncc2)c2oc3ccccc3c2n1`, which “activity change, negative = growth inhibition” value is on record?
**A.** 4.8% (inactive)

**Q.** With `CCCCN(CC)CCCNC(=S)Nc1ccc2nc(N3CCN(C)CC3)cc(C)c2c1` as the compound, how does the “activity change, negative = growth inhibition” value read?
**A.** -1.01% (inactive)

**Q.** Which “activity change, negative = growth inhibition” value does the source give for `Cc1c(C)n(CCN(C)C)c2ccc(C(=O)OCCN(C)C)cc12` here?
**A.** 5.66% (inactive)

**Q.** Which “activity change, negative = growth inhibition” value does the source give for `COc1ccccc1NC(=O)CNC(=O)c1ccccc1` here?
**A.** 12.8% (inactive)

**Q.** Which “activity change, negative = growth inhibition” value does the source give for `COc1ccc(C(=O)Nc2ccc3nc(N4CCN(C)CC4)cc(C)c3c2)c(OC)c1` here?
**A.** -11% (inactive)

**Q.** With `N=c1n(CCN2CCCCC2)c2ccccc2n1CC(=O)c1cccc([N+](=O)[O-])c1` as the compound, how does the “activity change, negative = growth inhibition” value read?
**A.** -13.2% (inactive)

**Q.** Which “activity change, negative = growth inhibition” value does the source give for `Cn1c(NCCN2CCCC2)nc2cc(-c3ccsc3)sc2c1=O` here?
**A.** 4.38% (inactive)

**Q.** With `CN(C)CCCN(C(=O)CCOc1ccccc1)c1nc2ccc(F)cc2s1` as the compound, how does the “activity change, negative = growth inhibition” value read?
**A.** 0.41% (inactive)

**Q.** For `Cc1ccc2oc(=O)c3cc(C(=O)NCCCN4CCN(C)CC4)sc3c2c1`, which “activity change, negative = growth inhibition” value is on record?
**A.** 6.21% (inactive)

**Q.** For `CC(N)c1csc(Nc2nncc3ccccc23)n1` (centres undefined), which “activity change, negative = growth inhibition” value is on record?
**A.** -7.02% (inactive)

**Q.** For `CCN(CC)S(=O)(=O)c1ccc(Cl)c(C(=O)Nc2nnc(C)s2)c1`, which “activity change, negative = growth inhibition” value is on record?
**A.** 3.35% (inactive)

**Q.** Which “activity change, negative = growth inhibition” value does the source give for `CCN(CC)CCN(C(=O)c1ccc2ncsc2c1)c1nc2cc3c(cc2s1)OCO3` here?
**A.** -2.56% (inactive)

**Q.** For `Cc1ccc2nc3c(c(N)c2c1)CCN3c1ccccc1`, which “activity change, negative = growth inhibition” value is on record?
**A.** 0.308% (inactive)

**Q.** For `CCCNc1nc2nc3ccccn3c(=O)c2cc1C(=O)NCCN1CCOCC1`, which “activity change, negative = growth inhibition” value is on record?
**A.** 8.92% (inactive)

**Q.** Which “activity change, negative = growth inhibition” value does the source give for `Cc1ccc2nc3c(c(Nc4ccc5c(c4)OCCO5)c2c1)CCC3` here?
**A.** -14.4% (inactive)

**Q.** With `CC(C)N1CCc2c(sc(NC(=O)c3ccc(C(=O)c4ccccc4)cc3)c2C(N)=O)C1` as the compound, how does the “activity change, negative = growth inhibition” value read?
**A.** -13.8% (inactive)

**Q.** Which “activity change, negative = growth inhibition” value does the source give for `COc1ccccc1Nc1nc(NCC2CCCO2)c2ccccc2n1` (centres undefined) here?
**A.** 5.68% (inactive)

**Q.** For `CC(CCCN1CCCC1)Nc1ccnc2cc(Cl)ccc12` (centres undefined), which “activity change, negative = growth inhibition” value is on record?
**A.** 2.72% (inactive)

**Q.** Which “activity change, negative = growth inhibition” value does the source give for `O=C(NCCCN1CCCC1)c1cc2c(Cl)nc3ccccc3c2s1` here?
**A.** -12.5% (inactive)

**Q.** For `CSc1nc(SCC(N)=O)c2c3c(sc2n1)CN(C)CC3`, which “activity change, negative = growth inhibition” value is on record?
**A.** -1.15% (inactive)

**Q.** For `COc1ccccc1Nc1nc(NCCCN(C)C)nc(N)c1[N+](=O)[O-]`, which “activity change, negative = growth inhibition” value is on record?
**A.** 4.83% (inactive)

**Q.** For `Cc1cccc(-c2cc(N3CCCN(C)CC3)n3nccc3n2)c1`, which “activity change, negative = growth inhibition” value is on record?
**A.** 0.666% (inactive)

**Q.** Which “activity change, negative = growth inhibition” value does the source give for `CCN(CC)CCCNC(=O)c1cc2c(-c3cccc(OC)c3)nn(C)c2s1` here?
**A.** -1.64% (inactive)

**Q.** With `Cc1nc2nc(C)c(C)nc2nc1C` as the compound, how does the “activity change, negative = growth inhibition” value read?
**A.** 4.2% (inactive)

**Q.** Which “activity change, negative = growth inhibition” value does the source give for `COc1ccc2oc3cc(NCCN(C)C)ccc3c(=O)c2c1` here?
**A.** 4.37% (inactive)

**Q.** Which “activity change, negative = growth inhibition” value does the source give for `CCN(CC)CCCNC(=O)c1cc2c(-c3ccc(Cl)cc3)nn(C)c2s1` here?
**A.** -1.26% (inactive)

**Q.** For `COc1ccc(Nc2nc(N3CCCCC3)nc3ccccc23)c(OC)c1`, which “activity change, negative = growth inhibition” value is on record?
**A.** -11.8% (inactive)

**Q.** Which “activity change, negative = growth inhibition” value does the source give for `CCN(CC)CCCNc1nc(-c2ccccc2)nc2ccccc12` here?
**A.** -2.13% (inactive)
